Source: PubChem BioAssay (NCATS)
Records with an inconclusive call do not appear. Entries that show only a call come without a potency. Active and inactive are the calls of the source. The call rests on the fitted dose curve; in most records, active means well fitted inhibition curve with a large enough effect; inconclusive means small, poorly fitted or top-dose-only effect; inactive means flat fitted curve, though single readings scatter.
Potency means the concentration at half of the fitted maximal effect.

The molecules below were run on AA1029 (assay: qHTS profiling for inhibitors of Plasmodium falciparum proliferation (AID 504749; further: nearly all actives have a fitted effect of over 60% in size)). Conditions: P. falciparum in erythrocytes, SYBR Green DNA, 72 h; series mostly up to 28.7 µM.
Outline: (§1)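 P. falciparum-infected erythrocytes (0.3% parasitemia, 2.5% hematocrit final) were exposed to compounds for 72 h at 37 C in 5% CO2, then lysed with SYBR Green buffer overnight at room temperature; parasite DNA fluorescence was normalized to artemisinin and DMSO controls.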
For `Cc1cc(-c2ccc(N=Nc3c(S(=O)(=O)O)cc4cc(S(=O)(=O)O)cc(N)c4c3O)c(C)c2)ccc1N=Nc1c(S(=O)(=O)O)cc2cc(S(=O)(=O)O)cc(N)c2c1O`, the Potency was “inactive”. For `CNC(=O)[C@H](Cc1c[nH]c2ccccc12)NC(=O)[C@@H](CC(=O)NO)CC(C)C`, the Potency was “inactive”. With `CC(=O)c1ccc2c(c1)N(CCCN1CCN(CCO)CC1)c1ccccc1S2` the Potency was 8.91 µM (active). `C[C@H](CCC(=O)O)[C@H]1CC[C@H]2[C@@H]3CC[C@@H]4C[C@H](O)CC[C@]4(C)[C@H]3C[C@H](O)[C@]12C` was tested, and the Potency was “inactive”. With `CNC(=O)c1c(I)c(C(=O)NCC(=O)Nc2c(I)c(C(=O)O)c(I)c(C(=O)NCCO)c2I)c(I)c(N(C)C(C)=O)c1I` the Potency was “inactive”. `S=C1SCN(Cc2ccccc2)CN1Cc1ccccc1` was tested, and the Potency was “inactive”. In the case of `Nc1ccc(N=Nc2ccccc2)c(N)n1`, the Potency was “inactive”. With `OC/C=C/c1ccccc1` the Potency was “inactive”. `CN1CCCC(CN2c3ccccc3Sc3ccccc32)C1` (stereo not drawn) was tested, and the Potency was 10 µM (active). With `O=C1c2ccccc2C(=O)C1c1ccc(Cl)cc1` the Potency was “inactive”. With `CC(=O)Oc1cccc2c1C(=O)c1c(OC(C)=O)cc(C(=O)O)cc1C2=O` the Potency was “inactive”. `CC[C@H]1OC(=O)[C@H](C)[C@@H](O[C@H]2C[C@@](C)(OC)[C@@H](O)[C@H](C)O2)C(C)[C@@H](O[C@@H]2O[C@H](C)C[C@H](N(C)C)[C@@H]2O)[C@](C)(OC)C[C@@H](C)C(=O)[C@H](C)[C@@H](O)[C@]1(C)O` (stereo partly drawn) was tested, and the Potency was “inactive”. `CCCC(CCC)C(=O)OC1C[C@H]2CC[C@@H](C1)[N+]2(C)C` (stereo partly drawn) was tested, and the Potency was 11.2 µM (active). `CCCCCCCCCCCCCCCCCC[N+](C)(C)CCC[Si](OC)(OC)OC` was tested, and the Potency was “inactive”. In the case of `CC(=O)Nc1c(I)c(C(=O)O)c(I)c(N(C)C(C)=O)c1I`, the Potency was “inactive”. In the case of `c1ccc2c(c1)Sc1ccccc1N2CCN1CCCC1`, the Potency was 7.94 µM (active). `CC[C@H]1OC(=O)[C@H](C)[C@@H](O[C@H]2C[C@@](C)(OC)[C@@H](O)[C@H](C)O2)[C@H](C)[C@@H](O[C@@H]2O[C@H](C)C[C@H](N(C)C)[C@H]2O)[C@](C)(O)C[C@@H](C)CN(C)[C@H](C)[C@@H](O)[C@]1(C)O` was tested, and the Potency was 4.47 µM (active). For `C=CC[N+]1([C@H]2C[C@H]3[C@@H]4CC[C@H]5C[C@H](O)[C@@H](N6CCOCC6)C[C@]5(C)[C@H]4CC[C@]3(C)[C@H]2OC(C)=O)CCCC1`, the Potency was 11.2 µM (active). For `O=C1c2ccccc2CN2C(=O)c3ccccc3CN12`, the Potency was “inactive”. With `CC(C)CCCCCCc1ccc(O)cc1` the Potency was “inactive”. For `O=C(Nc1ccc(O)cc1)c1ccccc1O`, the Potency was “inactive”. In the case of `C#C[C@]1(O)CC[C@@H]2[C@H]3CCC4=CC(=O)CC[C@H]4[C@H]3C(=C)C[C@@]21CC`, the Potency was “inactive”. For `OCc1ccccc1`, the Potency was “inactive”. For `COc1ccc2nc(NC(=O)Nc3ccccc3)sc2c1`, the Potency was “inactive”. With `O=C(OCc1ccccc1)c1cccnc1` the Potency was “inactive”.

Each molecule was assayed on AS120 in the same assay as above. Conditions: P. falciparum in erythrocytes, SYBR Green DNA, 72 h; series mostly up to 28.7 µM.
Outline: as §1
In the case of `Cc1cc(-c2ccc(N=Nc3c(S(=O)(=O)O)cc4cc(S(=O)(=O)O)cc(N)c4c3O)c(C)c2)ccc1N=Nc1c(S(=O)(=O)O)cc2cc(S(=O)(=O)O)cc(N)c2c1O`, the Potency was 14.1 µM (active). For `CCOC(=O)Cc1ccc(-c2ccccc2)cc1`, the Potency was “inactive”. `CC(CN(C)C)CN1c2ccccc2Sc2ccc(C(F)(F)F)cc21` (stereo not drawn) was tested, and the Potency was 11.2 µM (active). With `O=c1n(CC2CO2)c(=O)n(CC2CO2)c(=O)n1CC1CO1` (stereo not drawn) the Potency was “inactive”. In the case of `C[C@H](CCC(=O)O)[C@H]1CC[C@H]2[C@@H]3CC[C@@H]4C[C@H](O)CC[C@]4(C)[C@H]3C[C@H](O)[C@]12C`, the Potency was “inactive”. With `CNC(=O)c1c(I)c(C(=O)NCC(=O)Nc2c(I)c(C(=O)O)c(I)c(C(=O)NCCO)c2I)c(I)c(N(C)C(C)=O)c1I` the Potency was “inactive”. With `S=C1SCN(Cc2ccccc2)CN1Cc1ccccc1` the Potency was “inactive”. With `Nc1ccc(N=Nc2ccccc2)c(N)n1` the Potency was “inactive”. With `OC/C=C/c1ccccc1` the Potency was “inactive”. `CN1CCCC(CN2c3ccccc3Sc3ccccc32)C1` (stereo not drawn) was tested, and the Potency was 12.6 µM (active). For `O=C1c2ccccc2C(=O)C1c1ccc(Cl)cc1`, the Potency was “inactive”. In the case of `CC(=O)Oc1cccc2c1C(=O)c1c(OC(C)=O)cc(C(=O)O)cc1C2=O`, the Potency was “inactive”. In the case of `O=C(c1cc2ccccc2o1)N1CCN(Cc2ccccc2)CC1`, the Potency was 8.91 µM (active). In the case of `CCCCCCCCCCCCCCCCCC[N+](C)(C)CCC[Si](OC)(OC)OC`, the Potency was “inactive”. In the case of `CC(=O)Nc1ccc(NC(=S)NC(=O)c2ccc(C(C)(C)C)cc2)cc1`, the Potency was “inactive”. For `c1ccc2c(c1)Sc1ccccc1N2CCN1CCCC1`, the Potency was 7.08 µM (active). For `NC(N)=NCC1COc2ccccc2O1` (stereo not drawn), the Potency was “inactive”. `CC[C@H]1OC(=O)[C@H](C)[C@@H](O[C@H]2C[C@@](C)(OC)[C@@H](O)[C@H](C)O2)[C@H](C)[C@@H](O[C@@H]2O[C@H](C)C[C@H](N(C)C)[C@H]2O)[C@](C)(O)C[C@@H](C)CN(C)[C@H](C)[C@@H](O)[C@]1(C)O` was tested, and the Potency was 5.01 µM (active). `CN(C)C(=O)CCSC(SCCC(=O)O)c1cccc(/C=C/c2ccc3ccc(Cl)cc3n2)c1` (stereo not drawn) was tested, and the Potency was 10 µM (active). For `CCCCCCCCCCCCCCCCOCCOCCOCCOCCOCCOCCOCCOCCOCCOCCOCCOCCOCCOCCOCCOCCOCCOCCOCCOCCO`, the Potency was 14.1 µM (active). In the case of `O=C1c2ccccc2CN2C(=O)c3ccccc3CN12`, the Potency was “inactive”. In the case of `C#C[C@]1(O)CC[C@@H]2[C@H]3CCC4=CC(=O)CC[C@H]4[C@H]3C(=C)C[C@@]21CC`, the Potency was “inactive”. In the case of `O=C(OCc1ccccc1)c1cccnc1`, the Potency was “inactive”.
